Assay results: PubChem BioAssay AID602342 (Broad Institute, 2012)
About 1,000 (0.29%) of roughly 340,000 compounds were called active.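 How the source made its calls: active means mean replicate activation score at least 90 and every replicate individually at or above 90; inconclusive means only one of the two criteria met; inactive means neither criterion met.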 What follows is part of a selection rich in actives, with near analogues and random picks from the rest.

Experiment: miR-122 Renilla sensor signal increase in Huh7, primary screen, miR-122 inhibitor project, cell-based, single point, plate reader (AID 602342);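 further: higher luciferase means less miR-122 activity so hits act as miR-122 inhibitors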
Conditions: Huh7 miR-122 Renilla luciferase sensor, 48 h, hits give high values, neutral wells = 0, positive control = 100; at 16.7 µM unless noted

Activation (reporter increase), inactive:
C[C@H](CO)N1C[C@H](C)[C@@H](CN(C)Cc2ccccc2)Oc2c(NC(=O)C3CCOCC3)cccc2C1=O 14.3%
CC(=O)N(C)C[C@H]1Oc2ncc(-c3cccc(F)c3)cc2C(=O)N([C@@H](C)CO)C[C@H]1C -3.49%
Cc1ccc(-c2ccc3c(c2)O[C@@H](CN(C)C(=O)CC2CC2)[C@@H](C)CN([C@@H](C)CO)S3(=O)=O)cc1 12.9%
CC(=O)N1CC[C@@H]2[C@@H](CO)N(C)c3ccc(-c4ccc(C#N)cc4)cc3[C@@H]21 -2.99%
CN1CCN(C(=O)C[C@H]2C[C@@H]3c4cc(NS(=O)(=O)c5ccc(F)cc5)ccc4O[C@@H]3[C@@H](CO)O2)CC1 -5.91%
CCC(=O)N1[C@@H]2c3ccc(-c4cccnc4)c(=O)n3C[C@H]1[C@H](CO)[C@H]2C(=O)N1CCc2ccccc2C1 2.45%
CCCN1C[C@H](C)[C@@H](OC)CN(C)C(=O)c2ccc(NC(=O)CC)cc2OC[C@@H]1C 4.54%
O=C(Oc1ccc(F)cc1)N1CCOCC1 -3.21% [at 12.5 µM]
CC1=C(C)CC(C(=O)NNC(=O)c2csc3c2CCC(C(C)(C)C)C3)C(C(=O)O)C1 (configuration not stated) -0.996% [at 12.5 µM]
C[C@@H]1CN([C@H](C)CO)C(=O)c2cccc(NS(=O)(=O)c3ccc(F)cc3)c2O[C@@H]1CN(C)S(=O)(=O)c1ccccc1 -5.32%
Cc1noc(C)c1S(=O)(=O)Nc1ccc(C(=O)O)cc1 0.153% [at 12.5 µM]
COc1ccc(F)cc1S(=O)(=O)NCC(c1ccc2c(c1)OCO2)N1CCN(C)CC1 (configuration not stated) 2.63% [at 12.5 µM]
O=C(CN1CCOCC1)Nc1ccc(NC(=O)CN2CCOCC2)c(Cl)c1 4.91% [at 12.5 µM]
O=C(NNC(=O)c1cc(S(=O)(=O)N2CCCCC2)ccc1Cl)c1ccccc1O -7.51% [at 12.5 µM]
C[C@H](CO)N1C[C@H](C)[C@@H](CN(C)C(=O)C2CC2)Oc2ncc(-c3cccc(F)c3)cc2C1=O -1.71%
C[C@@H]1CCCCO[C@@H](CN(C)Cc2ccncc2)[C@H](C)CN([C@@H](C)CO)C(=O)c2cc(N(C)C)ccc2O1 9.37%
COc1ccc(S(=O)(=O)N(C)C[C@H]2OCCCC[C@@H](C)Oc3ccc(NC(=O)CCC(F)(F)F)cc3C(=O)N([C@@H](C)CO)C[C@H]2C)cc1 16.9%

Activation (reporter increase), active:
C[C@H](CO)N1C[C@H](C)[C@@H](CN(C)Cc2ccc3c(c2)OCO3)Oc2c(NC(=O)C3CCOCC3)cccc2C1=O 319%
CCCC(=O)Nc1ccc2c(c1)C(=O)N(C)[C@H]1CC[C@@H](CC(=O)NCc3cccc(F)c3)O[C@H]1CO2 120%
COc1cc(NS(=O)(=O)c2ccc3ccccc3c2)c2ncccc2c1 152% [at 12.5 µM]
COc1ccc(C)cc1S(=O)(=O)Nc1cc2c3c(c1)CCC(=O)N3CCC2 150% [at 12.5 µM]
COc1ccc(OCCCC(=O)NCCc2ccccc2)cc1 223% [at 12.5 µM]
